In article PMC7862700, “An all-to-all approach to the identification of sequence-specific readers for epigenetic DNA modifications on cytosine”:

Columns and labels:
Assay in all cases: DAPPL (digital affinity profiling via proximity ligation, sequencing); 10 mM Tris-HCl pH 7.5, 50 mM NaCl, 1 mM DTT, 4% glycerol, room temperature, 30 min; GST-TFs on glutathione beads, 16-mer random dsDNA library, 0.1% formaldehyde crosslink after washing; high values mean tight binding
Conditions in all cases: protein: recombinant; tags: N-terminal GST; dsDNA, one strand shown
FLI1 = target: T1, FLI1 (Homo sapiens, UniProt Q01543 1-452)
T1 sequence: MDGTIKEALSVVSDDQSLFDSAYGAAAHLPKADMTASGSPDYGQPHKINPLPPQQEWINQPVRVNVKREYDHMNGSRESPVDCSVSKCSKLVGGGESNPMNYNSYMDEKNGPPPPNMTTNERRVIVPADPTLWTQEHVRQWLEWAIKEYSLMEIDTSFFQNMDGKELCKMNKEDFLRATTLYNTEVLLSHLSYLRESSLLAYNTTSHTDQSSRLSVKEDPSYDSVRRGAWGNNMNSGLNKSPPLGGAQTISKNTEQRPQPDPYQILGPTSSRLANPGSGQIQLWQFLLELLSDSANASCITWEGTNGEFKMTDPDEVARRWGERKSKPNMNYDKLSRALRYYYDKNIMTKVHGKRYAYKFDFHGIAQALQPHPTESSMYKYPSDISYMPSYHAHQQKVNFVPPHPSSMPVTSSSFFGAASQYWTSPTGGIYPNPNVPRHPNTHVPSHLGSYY
Method in brief: (§1)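 After expression in yeast as GST fusions, human transcription factors were bound to glutathione beads, DNA-barcoded and mixed with a tag-only sample. The pools were incubated with 200 nmole of a 16-mer random double-stranded DNA library in Tris/NaCl/DTT/glycerol buffer (30 min, room temperature), washed and crosslinked with 0.1% formaldehyde. Proximity ligation with BsaI/T4 ligase ran for 1 h at 37 °C, before PCR amplification and sequencing on an Illumina NextSeq500. Binding signal is a hexamer's read frequency for a factor divided by its frequency for the tag-only sample.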

ELK1 = target: T2, ELK1 (Homo sapiens, UniProt P19419 1-428)
T2 sequence: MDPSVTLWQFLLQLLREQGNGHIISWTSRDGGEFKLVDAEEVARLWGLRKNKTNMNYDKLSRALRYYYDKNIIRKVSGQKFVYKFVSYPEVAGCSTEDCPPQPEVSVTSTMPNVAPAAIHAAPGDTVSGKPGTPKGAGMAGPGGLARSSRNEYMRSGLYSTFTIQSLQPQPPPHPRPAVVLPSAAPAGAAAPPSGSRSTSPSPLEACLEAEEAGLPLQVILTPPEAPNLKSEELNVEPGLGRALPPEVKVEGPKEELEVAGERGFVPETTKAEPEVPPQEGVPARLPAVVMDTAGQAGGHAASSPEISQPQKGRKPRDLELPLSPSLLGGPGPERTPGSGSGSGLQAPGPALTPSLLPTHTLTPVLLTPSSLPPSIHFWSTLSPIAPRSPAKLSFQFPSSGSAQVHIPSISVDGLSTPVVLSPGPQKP
Method in brief: as §1

GABPA = target: T3, GABPA (Homo sapiens, UniProt Q06546 1-454)
T3 sequence: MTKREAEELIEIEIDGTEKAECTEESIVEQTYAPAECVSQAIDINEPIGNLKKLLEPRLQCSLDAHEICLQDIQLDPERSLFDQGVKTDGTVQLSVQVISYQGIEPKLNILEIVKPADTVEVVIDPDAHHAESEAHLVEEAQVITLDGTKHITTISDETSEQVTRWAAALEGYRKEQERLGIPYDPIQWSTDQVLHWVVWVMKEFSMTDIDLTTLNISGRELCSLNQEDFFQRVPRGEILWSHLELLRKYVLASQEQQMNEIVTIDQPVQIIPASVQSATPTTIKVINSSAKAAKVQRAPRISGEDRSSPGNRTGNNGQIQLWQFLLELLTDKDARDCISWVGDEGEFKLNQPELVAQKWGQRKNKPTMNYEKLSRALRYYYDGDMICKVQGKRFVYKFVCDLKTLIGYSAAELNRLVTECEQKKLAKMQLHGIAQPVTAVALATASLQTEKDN
Method in brief: as §1

ERG = target: T4, ERG (Homo sapiens, UniProt P11308 1-479)
T4 sequence: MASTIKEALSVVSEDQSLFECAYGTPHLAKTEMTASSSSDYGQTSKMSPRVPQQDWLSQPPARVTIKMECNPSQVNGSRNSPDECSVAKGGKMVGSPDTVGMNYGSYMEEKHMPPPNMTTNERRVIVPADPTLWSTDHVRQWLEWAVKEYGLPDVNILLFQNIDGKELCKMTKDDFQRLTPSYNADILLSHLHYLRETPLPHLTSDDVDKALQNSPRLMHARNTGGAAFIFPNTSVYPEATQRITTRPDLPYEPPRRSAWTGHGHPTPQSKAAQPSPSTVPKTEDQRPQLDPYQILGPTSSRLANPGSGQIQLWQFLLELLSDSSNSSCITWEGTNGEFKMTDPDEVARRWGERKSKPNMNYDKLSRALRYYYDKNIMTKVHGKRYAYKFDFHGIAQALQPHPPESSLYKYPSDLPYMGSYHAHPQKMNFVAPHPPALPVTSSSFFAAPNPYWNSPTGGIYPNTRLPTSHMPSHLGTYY
Method in brief: as §1

ELF1 = ELF1 (Homo sapiens, UniProt P32519 1-619)
Method in brief: as §1

EHF = target: T5, EHF (Homo sapiens, UniProt Q9NZC4 1-300)
T5 sequence: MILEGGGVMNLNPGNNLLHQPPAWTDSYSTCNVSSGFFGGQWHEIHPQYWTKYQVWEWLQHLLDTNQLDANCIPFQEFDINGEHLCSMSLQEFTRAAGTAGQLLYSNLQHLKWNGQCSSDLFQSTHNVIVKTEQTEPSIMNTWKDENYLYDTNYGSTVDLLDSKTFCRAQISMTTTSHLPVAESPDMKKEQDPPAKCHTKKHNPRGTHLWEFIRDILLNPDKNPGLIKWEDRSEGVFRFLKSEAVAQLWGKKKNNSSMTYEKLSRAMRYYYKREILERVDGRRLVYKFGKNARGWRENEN
Method in brief: as §1

SPI1 = SPI1 (Homo sapiens, UniProt P17947 1-270)
Method in brief: as §1

SPIB = SPIB (Homo sapiens, UniProt Q01892 1-262)
Method in brief: as §1

ELK3 = target: T6, ELK3 (Homo sapiens, UniProt P41970 1-407)
T6 sequence: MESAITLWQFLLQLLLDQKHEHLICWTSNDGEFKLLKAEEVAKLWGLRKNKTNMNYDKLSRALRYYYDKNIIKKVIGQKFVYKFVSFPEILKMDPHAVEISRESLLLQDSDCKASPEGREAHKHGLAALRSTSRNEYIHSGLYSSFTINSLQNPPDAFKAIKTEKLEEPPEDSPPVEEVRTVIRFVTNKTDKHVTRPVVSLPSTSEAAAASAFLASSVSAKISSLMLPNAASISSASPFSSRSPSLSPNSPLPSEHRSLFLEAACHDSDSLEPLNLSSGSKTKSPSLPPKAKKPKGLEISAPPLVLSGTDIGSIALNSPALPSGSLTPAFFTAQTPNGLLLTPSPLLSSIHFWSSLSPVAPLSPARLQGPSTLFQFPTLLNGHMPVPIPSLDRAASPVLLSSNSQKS
Method in brief: as §1

Sequence of ELF1 (P32519 whole entry): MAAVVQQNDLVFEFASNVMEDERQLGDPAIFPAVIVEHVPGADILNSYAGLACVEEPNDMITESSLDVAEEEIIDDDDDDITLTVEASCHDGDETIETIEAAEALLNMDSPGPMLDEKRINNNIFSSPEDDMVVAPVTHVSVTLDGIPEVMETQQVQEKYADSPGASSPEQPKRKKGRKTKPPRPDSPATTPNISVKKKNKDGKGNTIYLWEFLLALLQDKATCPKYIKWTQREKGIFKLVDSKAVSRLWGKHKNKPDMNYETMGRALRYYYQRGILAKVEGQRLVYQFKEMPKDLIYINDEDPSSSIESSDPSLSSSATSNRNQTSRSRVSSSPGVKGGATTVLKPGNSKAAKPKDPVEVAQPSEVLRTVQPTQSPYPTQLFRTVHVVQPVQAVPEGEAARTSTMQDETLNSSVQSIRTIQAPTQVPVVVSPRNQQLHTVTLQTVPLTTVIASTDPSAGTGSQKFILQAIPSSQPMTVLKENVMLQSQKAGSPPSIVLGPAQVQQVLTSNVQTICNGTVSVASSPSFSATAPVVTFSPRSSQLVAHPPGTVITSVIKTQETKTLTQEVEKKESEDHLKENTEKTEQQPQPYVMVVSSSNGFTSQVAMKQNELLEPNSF
Sequence of SPIB (Q01892 whole entry): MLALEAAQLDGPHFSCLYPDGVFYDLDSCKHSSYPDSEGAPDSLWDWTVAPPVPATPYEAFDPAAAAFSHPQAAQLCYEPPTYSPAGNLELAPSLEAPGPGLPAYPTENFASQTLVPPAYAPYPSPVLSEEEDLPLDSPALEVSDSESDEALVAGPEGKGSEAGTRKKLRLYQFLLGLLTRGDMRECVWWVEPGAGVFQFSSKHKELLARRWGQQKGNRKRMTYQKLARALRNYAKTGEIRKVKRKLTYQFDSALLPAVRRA

Row | Sequence | binding signal (FLI1) | binding signal (ELK1) | binding signal (GABPA) | binding signal (ERG) | binding signal (ELF1) | binding signal (EHF) | binding signal (SPI1) | binding signal (SPIB) | binding signal (ELK3)
1 | TCTCGT | 1.34 fold enrichment (6-mer frequency, TF over GST control) | 1.11 fold enrichment (6-mer frequency, TF over GST control) | 1.15 fold enrichment (6-mer frequency, TF over GST control) | 1.11 fold enrichment (6-mer frequency, TF over GST control) | 1.24 fold enrichment (6-mer frequency, TF over GST control) | 1.22 fold enrichment (6-mer frequency, TF over GST control) | 1.24 fold enrichment (6-mer frequency, TF over GST control) | 1.3 fold enrichment (6-mer frequency, TF over GST control) | 1.19 fold enrichment (6-mer frequency, TF over GST control)
2 | TTTCAT | 1.11 fold enrichment (6-mer frequency, TF over GST control) | 1.09 fold enrichment (6-mer frequency, TF over GST control) | 1.22 fold enrichment (6-mer frequency, TF over GST control) | 1.15 fold enrichment (6-mer frequency, TF over GST control) | 1.18 fold enrichment (6-mer frequency, TF over GST control) | 1.17 fold enrichment (6-mer frequency, TF over GST control) | 1.14 fold enrichment (6-mer frequency, TF over GST control) | 1.22 fold enrichment (6-mer frequency, TF over GST control) | 1.15 fold enrichment (6-mer frequency, TF over GST control)
3 | ATCTAT | 1.15 fold enrichment (6-mer frequency, TF over GST control) | 1.14 fold enrichment (6-mer frequency, TF over GST control) | 1.17 fold enrichment (6-mer frequency, TF over GST control) | 1.09 fold enrichment (6-mer frequency, TF over GST control) | 1.16 fold enrichment (6-mer frequency, TF over GST control) | 1.12 fold enrichment (6-mer frequency, TF over GST control) | 1.09 fold enrichment (6-mer frequency, TF over GST control) | 1.15 fold enrichment (6-mer frequency, TF over GST control) | 1.13 fold enrichment (6-mer frequency, TF over GST control)
4 | TGTTAT | 1.37 fold enrichment (6-mer frequency, TF over GST control) | 1.27 fold enrichment (6-mer frequency, TF over GST control) | 1.36 fold enrichment (6-mer frequency, TF over GST control) | 1.41 fold enrichment (6-mer frequency, TF over GST control) | 1.29 fold enrichment (6-mer frequency, TF over GST control) | 1.35 fold enrichment (6-mer frequency, TF over GST control) | 1.38 fold enrichment (6-mer frequency, TF over GST control) | 1.31 fold enrichment (6-mer frequency, TF over GST control) | 1.24 fold enrichment (6-mer frequency, TF over GST control)
5 | TCCGCT | 2.39 fold enrichment (6-mer frequency, TF over GST control) | 2.38 fold enrichment (6-mer frequency, TF over GST control) | 2.06 fold enrichment (6-mer frequency, TF over GST control) | 2.31 fold enrichment (6-mer frequency, TF over GST control) | 2.11 fold enrichment (6-mer frequency, TF over GST control) | 2.33 fold enrichment (6-mer frequency, TF over GST control) | 3.26 fold enrichment (6-mer frequency, TF over GST control) | 2.37 fold enrichment (6-mer frequency, TF over GST control) | 2.43 fold enrichment (6-mer frequency, TF over GST control)
6 | TCGATT | 1.12 fold enrichment (6-mer frequency, TF over GST control) | 1.11 fold enrichment (6-mer frequency, TF over GST control) | 1.13 fold enrichment (6-mer frequency, TF over GST control) | 1.12 fold enrichment (6-mer frequency, TF over GST control) | 1.12 fold enrichment (6-mer frequency, TF over GST control) | 1.05 fold enrichment (6-mer frequency, TF over GST control) | 1.08 fold enrichment (6-mer frequency, TF over GST control) | 1.15 fold enrichment (6-mer frequency, TF over GST control) | 1.06 fold enrichment (6-mer frequency, TF over GST control)
7 | TCCCGG | 2.29 fold enrichment (6-mer frequency, TF over GST control) | 2.07 fold enrichment (6-mer frequency, TF over GST control) | 2.14 fold enrichment (6-mer frequency, TF over GST control) | 2.22 fold enrichment (6-mer frequency, TF over GST control) | 2.12 fold enrichment (6-mer frequency, TF over GST control) | 2.19 fold enrichment (6-mer frequency, TF over GST control) | 2.01 fold enrichment (6-mer frequency, TF over GST control) | 2.43 fold enrichment (6-mer frequency, TF over GST control) | 1.96 fold enrichment (6-mer frequency, TF over GST control)
